Screening data from PubChem.
HCV inh = qHTS Assay for Inhibitors of Hepatitis C Virus (HCV). Huh7.5.1 HCVcc-Cre infection, luciferase reporter, 44 h. Potency, µM (highest dose often 41.8 µM), usual class: inhibitors. actives 3.4% (n = 340,000). AID 651820, 2012; active means well fitted inhibition curve with a large enough effect; inconclusive means small, poorly fitted or top-dose-only effect, or another doubt; inactive means no such curve, though single readings can be large or run the other way
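Infectious HCVcc-Cre (~0.5 moi) was added to cells just after compound, with cells seeded 4 h earlier at 1,000 per well. Luciferase activity after 44 h culture reported infection; substrate was incubated 15 min at room temperature before reading.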
Vaccinia mCherry = qHTS for Stage-Specific Inhibitors of Vaccinia Orthopoxvirus: mCherry Reporter Primary qHTS | actives 0.63% (n = 310,000) | Potency, µM (highest dose often 36.5 µM), usual class: inhibitors | Vaccinia virus mCherry reporter infection, fluorescence | AID 720579, 2013; calls by dose curve; tested in A549 cells; further: nearly all actives have a fitted effect of over 35% in size
HCMV inh = qHTS Assay for inhibitors of the human cytomegalovirus (HCMV). HFF cells, HCMV-luciferase reporter, 72 h; active compounds read low. activity change, negative = inhibition, % at 57.5 µM. actives 4.5% (n = 410,000). AID 1259415, 2018; in the data active means activity change below about -60%; inconclusive means no clear call, values can overlap the other calls; inactive means above about -39%
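Compounds were evaluated in HFFs infected with an HCMV luciferase reporter virus (MOI 1 PFU/cell). Luciferase in lysates collected 72 h post infection served as the replication measure.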
FMDV antiviral = High Throughput Screening for Foot and Mouth Disease Virus Antivirals; FMDV antiviral cell-based qHTS; Potency, µM (top dose mostly 57.9 µM), hits mostly inhibitors; actives 1.2% (n = 410,000); AID 1159524, 2015; calls by dose curve; tested in HEK293T cells; further: read-out not given here; nearly all actives have a fitted effect of over 45% in size
VACV Venus inh = qHTS for Stage-Specific Inhibitors of Vaccinia Orthopoxvirus: Venus Reporter Primary qHTS. Vaccinia virus Venus reporter expression, fluorescence. actives 0.46% (n = 330,000). Potency, µM (titrated, usually from 36.5 µM), most hits filed as inhibitors; calls by dose curve; tested in A549 cells; further: nearly all actives have a fitted effect of over 30% in size
Hits are given with their value; [ ] = another dose, or the depositor's remark. Only some compounds are listed: those with a hit (about 7.3% of all), similar ones and a draw of the others.

What do the screens show for `COc1ccc(OC)c(S(=O)(=O)Nc2ccc(Oc3ccccc3)cc2)c1`?
HCV inh: inconclusive; HCMV inh: -63.5; FMDV antiviral: inactive

What do the screens show for `CCc1cccc(NC(=O)C2CCCN2S(=O)(=O)c2ccc3nc(-c4ccccc4)[nH]c3c2)c1` (stereo not drawn)?
Vaccinia mCherry: inconclusive; HCMV inh: -60.3; FMDV antiviral: inactive; VACV Venus inh: inconclusive

Results for Cn1nc(-c2ccc(OCC(=O)Nc3ccc(Cl)cc3)cc2)c2ccccc2c1=O ?
Vaccinia mCherry: inactive[7.34 µM]; HCMV inh: inactive; FMDV antiviral: inconclusive; VACV Venus inh: inactive[7.34 µM]

How did CCOC(=O)N(C)c1c(CC)nc2c(OCc3ccc(C(F)(F)F)cc3)cccn12 do in these assays?
Vaccinia mCherry: inactive; HCMV inh: inactive; FMDV antiviral: inconclusive; VACV Venus inh: inactive

What do the screens show for `COc1ccc2oc(=O)c(C(=O)NCc3ccccc3)cc2c1`?
HCV inh: inactive; Vaccinia mCherry: inactive; HCMV inh: inactive; FMDV antiviral: inactive; VACV Venus inh: inactive

Results for CC1CCCC(NC(=O)c2cccs2)C1C (stereo not drawn) ?
HCV inh: inactive; HCMV inh: inactive; FMDV antiviral: inactive

How did COC(=O)C[C@H]1CC[C@@H](NC(=O)c2ccncc2)[C@@H](CO)O1 do in these assays?
Vaccinia mCherry: inactive; HCMV inh: inactive; FMDV antiviral: inactive; VACV Venus inh: inactive

What do the screens show for `CCOCCCn1c(=NC(=O)c2ccco2)c(C(=O)OCC)cc2c(=O)n3cccc(C)c3nc21`?
HCV inh: 11µM; HCMV inh: inactive; FMDV antiviral: inactive

How did O=C(O)CCn1cc(/C=C/C(=O)c2ccc(Cl)cc2)c(-c2ccc(Br)cc2)n1 do in these assays?
HCV inh: inactive; Vaccinia mCherry: inactive; HCMV inh: inactive; FMDV antiviral: 16µM; VACV Venus inh: inactive

Results for CC1=C(C(=O)N(C)C)CC(CC(=O)NC(c2ccccc2)c2ccccc2)C(=O)N1Cc1ccc(C(C)(C)C)cc1 (stereo not drawn) ?
Vaccinia mCherry: inactive; HCMV inh: inactive; FMDV antiviral: inactive; VACV Venus inh: inconclusive

How did CCN1CCN(C(=O)c2ccc(N3CC4CC(C3)c3cccc(=O)n3C4)c(NC(=O)c3cc(OC)cc(OC)c3)c2)CC1 (stereo not drawn) do in these assays?
HCV inh: inactive; HCMV inh: inactive; FMDV antiviral: inactive

How did O=C(O)c1ccccc1NC(=O)C(c1ccccc1)c1ccccc1 do in these assays?
HCV inh: inactive; Vaccinia mCherry: inactive; HCMV inh: inactive; FMDV antiviral: inactive; VACV Venus inh: inactive

How did CCOc1ccc(CCNC(=O)c2ccc(OCc3c(C)noc3C)cc2)cc1OCC do in these assays?
HCV inh: inconclusive; Vaccinia mCherry: inactive; HCMV inh: -97.0; FMDV antiviral: inconclusive; VACV Venus inh: inactive

Results for O=S(=O)(Nc1cccc(-n2cnnn2)c1)c1ccccc1F ?
HCV inh: inactive; HCMV inh: inactive; FMDV antiviral: inactive

What do the screens show for `O=S(=O)(NCC1CCCO1)c1ccc(-c2ccc(S(=O)(=O)NCC3CCCO3)cc2)cc1` (stereo not drawn)?
HCV inh: inconclusive; Vaccinia mCherry: inconclusive; HCMV inh: -93; FMDV antiviral: inactive; VACV Venus inh: inconclusive

How did Cc1cc(N2CCCCC2)n2ncc(-c3ccccc3)c2n1 do in these assays?
HCV inh: 10µM; Vaccinia mCherry: inactive; HCMV inh: inactive; FMDV antiviral: inconclusive; VACV Venus inh: inactive

Results for CCOc1ccc(S(=O)(=O)NCCc2csc(-c3ccc(Cl)cc3)n2)cc1 ?
Vaccinia mCherry: inactive; HCMV inh: inconclusive; FMDV antiviral: inactive; VACV Venus inh: inactive

How did CC1(c2nc3ccccc3[nH]2)CCC2=Nc3ccccc3CN21 (stereo not drawn) do in these assays?
Vaccinia mCherry: inactive; HCMV inh: inactive; FMDV antiviral: inactive; VACV Venus inh: inactive

What do the screens show for `CC1=C/C(=N\OS(=O)(=O)c2ccccc2)C(C)=CC1=O`?
HCV inh: inconclusive; Vaccinia mCherry: inconclusive; HCMV inh: -100; FMDV antiviral: 4.5µM; VACV Venus inh: inactive

Results for COc1ccc(N/C(C)=C2/C(=O)C(=O)N(CCO)C2c2ccc(Br)cc2)cc1 (stereo not drawn) ?
HCV inh: inactive; HCMV inh: -96; FMDV antiviral: inactive

What do the screens show for `COc1cccc(NC(=O)c2nnn(CC(=O)Nc3cc(C)cc(C)c3)c2N)c1`?
HCV inh: inactive; Vaccinia mCherry: inactive[7.34 µM]; HCMV inh: inconclusive; FMDV antiviral: inactive; VACV Venus inh: inactive[7.34 µM]
